Screening data (PubChem BioAssay)
The full list was thinned out, with hits kept by preference.
Pf Dd2 growth = inhibitors of Plasmodium falciparum Dd2 growth; P. falciparum Dd2 growth, SYBR Green, 72 h; 120,000 compounds, 4.3% hits; Potency, µM (highest dose often 28.9 µM), actives largely listed as inhibitors; active = well fitted inhibition curve with a large enough effect; also: nearly all actives have a fitted effect of over 65% in size
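Readout: SYBR Green fluorescence, 485 nm excitation, 535 nm emission, after ~16 h lysis at 37C. Before that, Dd2-infected red cells (2.5% hematocrit) grew 72 h with compound, 29 uM top final concentration.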
Hits are given with their value; 0 = inactive; [ ] = dose if it differs, or a comment.

SMILES | Pf Dd2 growth
O=C(NCCc1nc(-c2cccnc2)no1)C1CC2(CCNCC2)CN1 (stereo not drawn) | 0
c1ccc(CN2CCC[C@H]2c2nc(-c3ccnc(N4CCOCC4)c3)no2)nc1 | 7.08µM
O=c1c2ccccc2nc(/C=C/c2ccccc2)n1-c1ccccc1F | 0
COc1cc(=O)n2c(c1C(=O)Nc1cccc(SC)c1)CCCC2 | 0
CCOc1ccccc1C(=O)NCc1nnc2c(-c3nc(C4CC4)no3)cccn12 | 3.2µM
COCCN1C(=O)[C@H]2CN(Cc3cccc(F)c3)C[C@H]2C1=O | 0
O=C(c1ccc(C2CCNC2)cc1)N(Cc1ccccc1)CC1CCC1 (stereo not drawn) | 12.6µM
CCCCNC(=O)N1CCC2(CC1)C(=O)N(CC(=O)NCC1CCCO1)CN2c1ccccc1 (stereo not drawn) | 0
COCCn1c(C)cnc1CCNS(=O)(=O)c1c(C)nn(C)c1C | 0
O=c1[nH]ccn1C1CCN(Cc2ccccc2)CC1 | 0
CCN(CC)C(=O)N1C[C@H](NC(=O)c2cn(C)c(=O)[nH]c2=O)[C@@H](C2CC2)C1 | 0
CC(Oc1ccccc1)C(=O)N1CC(Oc2cccc(-c3nc(-c4ccccc4)no3)c2)C1 (stereo not drawn) | 0[5.79 µM]
Cc1cccc(C(=O)NCCC2CCN(C(=O)Nc3ccc(F)cc3)CC2)c1 | 0
COc1ccc(C(=O)NC[C@@H]2C=C(C)[C@H](CC(=O)N3CCN(C(C)=O)CC3)C[C@H]2C(C)C)cc1 | 0
CC1=C[C@@H](CNC(=O)c2cnccn2)[C@H](C(C)C)C[C@H]1Cc1nc2ccccc2[nH]1 | 0
Cn1cc(CN2C[C@@H]3OCC(=O)N[C@@H]3C2)c2ccccc21 | 0
Cc1nn(Cc2ccccc2)c(C)c1[C@@H]1C=C[C@@H](NC(=O)CCC(=O)O)C1 | 0
CCn1cc(C(=O)N2CCCCCCNC(=O)CC2)cn1 | 0
CN(C)C(=O)N1CCCC(CCc2ccccc2C(F)(F)F)C1 (stereo not drawn) | 0
O=C1CS(=O)(=O)C2(C(=O)N(Cc3ccccc3Cl)c3ccccc32)N1c1ccc(F)cc1 (stereo not drawn) | 5.6µM
COc1cccc(-c2cc3c(=O)n(CCNC(=O)c4cc5ccccc5[nH]4)ccn3n2)c1 | 0
COc1cccc([S+](=O)([O-])N2CCC3(CC2)CC(=O)c2ccccc2O3)c1 | 0
CN(CC(=O)N1CCC(CCOc2ccc(F)cc2)C1)S(=O)(=O)c1cccs1 (stereo not drawn) | 0
COc1ccc(CCC(=O)Nc2cccc(-c3nnc4n3CCCC4)c2)cc1 | 7.9µM
NC1CC(c2cc(N3CCN(CCOc4ccccc4)CC3)ncn2)C1 (stereo not drawn) | 0
SMILES | Pf Dd2 growth
COc1cccc(-c2cc3c(=O)n(CCNC(=O)c4ccc(C(C)(C)C)cc4)ccn3n2)c1 | 1.1µM
O=C(C1CCCC1)N1CCC2(CC1)CC(c1ccccc1)=NO2 | 0
O=C(c1cccs1)N(Cc1cccnc1)c1nc2c(F)cc(F)cc2s1 | 0
Cc1cnc(CN(C)C(=O)CC(c2ccccc2)c2ccc(Cl)cc2)[nH]1 (stereo not drawn) | 8.9µM
O=C1CC(c2noc(Cc3ccc(Cl)cc3)n2)CN1C1CCCCC1 (stereo not drawn) | 0
O=C(Nc1ccccc1)N1CCN(C2CCNCC2)C(=O)C1 | 0
COc1ccc(C2Cn3cnc(C(=O)N4CCC(C(=O)NC(C)c5ccccc5)CC4)c3CO2)cc1 (stereo not drawn) | 0
CCOc1ccc(CC(=O)N2C[C@@H](COC)[C@H](c3nc(C)no3)C2)cc1 | 0
CN1C(=O)COC[C@@H]1[C@H](O)c1ccc(NC(=O)c2cnccn2)cc1 | 0
CCOC(=O)c1cccc(NC(=O)CCn2nc(C)c3c(C)n(-c4ccccc4)nc3c2=O)c1 | 2.51µM
CCN(CC)CCNC(=O)C1CCN(c2nn3cc(-c4ccc(F)cc4)nc3s2)CC1 | 0
CCOc1ccc(C(=O)N2CCC[C@H]2c2nc(-c3ccc(OC)c(OC)c3)no2)cc1 | 0
CNC(=O)c1cn2c(n1)CN([S+](=O)([O-])c1cccc(C(F)(F)F)c1)CC2 | 0
O=C1COc2ccc(Nc3cccc(F)c3)nc2CN1CCOc1ccccc1 | 0
COCC1CN(C2CCC2)CC12CCN(C(=O)c1nccn1C)CC2 (stereo not drawn) | 0
O=C(COc1ccccc1)N1CCC(O)(c2csc(CN3CCc4ccccc4C3)n2)CC1 | 0
O=C(c1ccccn1)N1CCCC2(CNc3ccccc3[S+](=O)([O-])N2)C1 (stereo not drawn) | 0
Cc1cccc(CN2CCN(C)C3(CCC(=O)N(CC(=O)O)CC3)C2)n1 (stereo not drawn) | 0
O=C(COc1ccc(F)cc1)N1CC(Oc2cccc(-c3nc(-c4ccccc4)no3)c2)C1 | 2.2µM
Cc1ccc(N2CCN(c3nc4c(c(=O)[nH]3)CCNC4)CC2)cc1 | 0
CC1CCCCN1Cc1c(O)ccc2c(=O)c(-c3ccccc3)coc12 (stereo not drawn) | 10µM
Cc1ccc(CSc2nc3cccnc3n2Cc2ccc(C(=O)NCCc3ccccc3)cc2)cc1 | 0
O=C(C[C@H]1NC(=O)c2ccccc2NC1=O)Nc1ccccc1Cl | 0
COc1ncccc1CN1CC[C@@H]2OCC(=O)N(Cc3ccccc3)[C@H]2CC1 | 0
c1cc(-c2cc(-c3ccc(N4CCOCC4)nc3)cn3cncc23)ccn1 | 0
